Experimental data as given in the supplement of paper PMC11001985.
Values without a mark were called inactive.

Compound: C#CCNC(=O)CCSSCCC(=O)NCCc1ccc(C=O)c(C=O)c1
Experiment: lysine labeling ratio R10:1 (500 µM / 50 µM probe), SILAC-ABPP in living cells; higher = lower intrinsic lysine reactivity toward the probe, active = 2 or less
Conditions: HeLa; probe concentrations 500 vs 50 µM
Method in brief: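 For each lysine, R is the median over forward and reverse replicates of the filtered median MS1 peptide ratio of high probe to low probe. The probe, an alkyne-tagged, disulfide-linked lysine probe, was given at 500 µM or 50 µM to living SILAC light and heavy HeLa cells in PBS at room temperature, with label swaps. Values are capped at 20.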

Sequence of UniProt P35579 (P35579 whole entry): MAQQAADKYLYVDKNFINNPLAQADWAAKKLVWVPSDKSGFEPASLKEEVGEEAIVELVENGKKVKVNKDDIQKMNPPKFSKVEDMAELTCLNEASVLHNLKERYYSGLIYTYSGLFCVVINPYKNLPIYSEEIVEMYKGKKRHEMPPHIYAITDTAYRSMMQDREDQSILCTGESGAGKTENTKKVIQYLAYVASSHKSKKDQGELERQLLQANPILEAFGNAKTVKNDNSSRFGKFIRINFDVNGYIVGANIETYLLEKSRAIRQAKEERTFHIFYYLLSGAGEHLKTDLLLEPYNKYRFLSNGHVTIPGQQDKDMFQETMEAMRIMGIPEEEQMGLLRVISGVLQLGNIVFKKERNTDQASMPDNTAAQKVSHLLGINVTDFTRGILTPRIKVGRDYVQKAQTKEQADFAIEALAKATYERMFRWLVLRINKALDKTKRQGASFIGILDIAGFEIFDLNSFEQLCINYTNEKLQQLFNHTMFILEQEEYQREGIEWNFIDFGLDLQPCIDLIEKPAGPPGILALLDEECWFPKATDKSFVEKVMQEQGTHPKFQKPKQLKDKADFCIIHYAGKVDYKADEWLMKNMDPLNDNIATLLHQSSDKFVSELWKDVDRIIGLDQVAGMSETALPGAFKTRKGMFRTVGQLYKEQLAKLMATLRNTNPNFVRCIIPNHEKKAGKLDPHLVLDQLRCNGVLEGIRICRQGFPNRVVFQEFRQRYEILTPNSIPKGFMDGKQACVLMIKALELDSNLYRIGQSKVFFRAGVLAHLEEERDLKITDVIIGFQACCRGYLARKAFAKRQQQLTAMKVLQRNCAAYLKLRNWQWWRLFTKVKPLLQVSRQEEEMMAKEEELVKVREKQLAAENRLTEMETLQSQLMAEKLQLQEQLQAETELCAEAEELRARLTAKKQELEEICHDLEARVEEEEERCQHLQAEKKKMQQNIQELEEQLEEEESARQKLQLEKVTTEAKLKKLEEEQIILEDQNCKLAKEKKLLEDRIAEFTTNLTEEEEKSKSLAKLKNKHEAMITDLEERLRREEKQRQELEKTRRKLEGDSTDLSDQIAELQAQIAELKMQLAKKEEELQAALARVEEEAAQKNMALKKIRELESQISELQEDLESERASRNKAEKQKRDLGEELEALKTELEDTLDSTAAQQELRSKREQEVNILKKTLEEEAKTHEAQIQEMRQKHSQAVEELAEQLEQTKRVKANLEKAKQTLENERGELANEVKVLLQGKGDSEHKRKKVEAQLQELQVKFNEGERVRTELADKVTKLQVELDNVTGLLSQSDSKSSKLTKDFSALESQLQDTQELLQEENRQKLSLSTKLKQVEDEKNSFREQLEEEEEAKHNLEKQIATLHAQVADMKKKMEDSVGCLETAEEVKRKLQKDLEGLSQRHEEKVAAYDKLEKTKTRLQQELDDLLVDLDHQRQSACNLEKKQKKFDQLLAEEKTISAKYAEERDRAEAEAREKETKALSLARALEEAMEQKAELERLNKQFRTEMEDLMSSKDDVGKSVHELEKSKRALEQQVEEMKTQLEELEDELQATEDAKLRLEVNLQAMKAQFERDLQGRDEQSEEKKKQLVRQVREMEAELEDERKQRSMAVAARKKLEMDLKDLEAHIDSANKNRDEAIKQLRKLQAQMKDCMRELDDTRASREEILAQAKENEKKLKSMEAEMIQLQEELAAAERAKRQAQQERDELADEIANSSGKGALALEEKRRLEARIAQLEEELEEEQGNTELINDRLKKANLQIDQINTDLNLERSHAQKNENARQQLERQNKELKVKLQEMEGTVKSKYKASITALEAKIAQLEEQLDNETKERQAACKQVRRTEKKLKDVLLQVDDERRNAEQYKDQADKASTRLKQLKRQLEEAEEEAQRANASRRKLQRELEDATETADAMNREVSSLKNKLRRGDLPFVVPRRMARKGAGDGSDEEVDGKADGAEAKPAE
Sequence of UniProt Q96F46 (Q96F46 whole entry): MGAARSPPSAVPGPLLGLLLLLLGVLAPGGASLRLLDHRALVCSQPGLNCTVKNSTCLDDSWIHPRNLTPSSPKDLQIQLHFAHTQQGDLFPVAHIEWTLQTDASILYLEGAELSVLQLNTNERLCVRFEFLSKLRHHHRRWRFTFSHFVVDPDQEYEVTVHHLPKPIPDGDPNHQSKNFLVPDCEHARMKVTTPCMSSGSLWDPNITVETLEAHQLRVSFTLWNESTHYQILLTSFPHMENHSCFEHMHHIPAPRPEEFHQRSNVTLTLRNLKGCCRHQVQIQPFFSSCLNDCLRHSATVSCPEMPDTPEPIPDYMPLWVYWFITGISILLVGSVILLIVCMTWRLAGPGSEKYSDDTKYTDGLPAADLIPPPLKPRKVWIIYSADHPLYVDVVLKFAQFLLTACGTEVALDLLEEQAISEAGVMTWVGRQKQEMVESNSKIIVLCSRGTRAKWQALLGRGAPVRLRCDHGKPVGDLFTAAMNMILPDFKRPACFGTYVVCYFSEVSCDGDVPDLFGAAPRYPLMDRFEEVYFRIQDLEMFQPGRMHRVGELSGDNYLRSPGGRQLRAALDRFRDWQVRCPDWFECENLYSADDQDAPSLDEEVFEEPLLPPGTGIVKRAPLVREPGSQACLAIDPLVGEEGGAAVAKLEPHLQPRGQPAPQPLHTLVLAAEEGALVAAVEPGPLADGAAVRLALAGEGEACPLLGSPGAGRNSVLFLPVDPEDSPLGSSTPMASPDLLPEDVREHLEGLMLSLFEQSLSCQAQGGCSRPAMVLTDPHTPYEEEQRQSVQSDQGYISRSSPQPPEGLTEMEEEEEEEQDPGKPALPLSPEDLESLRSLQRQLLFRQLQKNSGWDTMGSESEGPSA
Sequence of UniProt Q00341 (Q00341 whole entry): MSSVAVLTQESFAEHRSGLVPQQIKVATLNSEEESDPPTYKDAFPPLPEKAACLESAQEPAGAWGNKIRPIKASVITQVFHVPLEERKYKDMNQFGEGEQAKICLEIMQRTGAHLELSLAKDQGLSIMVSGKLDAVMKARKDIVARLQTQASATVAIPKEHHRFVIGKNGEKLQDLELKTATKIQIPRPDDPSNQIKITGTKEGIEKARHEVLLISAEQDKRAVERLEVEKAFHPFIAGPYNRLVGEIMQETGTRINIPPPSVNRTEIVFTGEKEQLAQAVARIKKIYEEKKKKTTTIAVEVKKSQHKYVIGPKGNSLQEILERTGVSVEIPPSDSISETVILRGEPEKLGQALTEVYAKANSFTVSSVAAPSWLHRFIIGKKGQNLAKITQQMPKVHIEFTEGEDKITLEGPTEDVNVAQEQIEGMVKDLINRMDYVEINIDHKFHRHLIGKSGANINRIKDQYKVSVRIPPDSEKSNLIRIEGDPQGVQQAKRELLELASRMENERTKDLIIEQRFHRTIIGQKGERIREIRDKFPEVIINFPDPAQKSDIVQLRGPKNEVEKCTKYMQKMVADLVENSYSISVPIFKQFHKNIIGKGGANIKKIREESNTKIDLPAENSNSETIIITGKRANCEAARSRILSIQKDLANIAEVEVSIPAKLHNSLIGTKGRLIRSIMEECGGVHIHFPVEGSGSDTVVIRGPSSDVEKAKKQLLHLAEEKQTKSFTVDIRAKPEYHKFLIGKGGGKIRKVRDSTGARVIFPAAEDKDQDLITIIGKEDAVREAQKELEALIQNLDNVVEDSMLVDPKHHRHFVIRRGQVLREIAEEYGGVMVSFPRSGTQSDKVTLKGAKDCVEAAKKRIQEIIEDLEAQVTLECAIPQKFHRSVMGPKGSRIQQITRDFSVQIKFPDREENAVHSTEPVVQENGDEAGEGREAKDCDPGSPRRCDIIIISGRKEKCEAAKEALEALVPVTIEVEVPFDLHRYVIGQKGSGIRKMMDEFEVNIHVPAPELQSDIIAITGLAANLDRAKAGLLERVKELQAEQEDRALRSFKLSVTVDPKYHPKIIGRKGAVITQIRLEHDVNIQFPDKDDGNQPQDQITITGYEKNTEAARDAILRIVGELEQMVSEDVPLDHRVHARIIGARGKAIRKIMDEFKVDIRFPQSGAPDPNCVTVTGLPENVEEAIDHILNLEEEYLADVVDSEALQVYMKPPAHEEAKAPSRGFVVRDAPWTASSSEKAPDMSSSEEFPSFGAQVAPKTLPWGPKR
Sequence of UniProt Q6NZI2 (Q6NZI2 whole entry): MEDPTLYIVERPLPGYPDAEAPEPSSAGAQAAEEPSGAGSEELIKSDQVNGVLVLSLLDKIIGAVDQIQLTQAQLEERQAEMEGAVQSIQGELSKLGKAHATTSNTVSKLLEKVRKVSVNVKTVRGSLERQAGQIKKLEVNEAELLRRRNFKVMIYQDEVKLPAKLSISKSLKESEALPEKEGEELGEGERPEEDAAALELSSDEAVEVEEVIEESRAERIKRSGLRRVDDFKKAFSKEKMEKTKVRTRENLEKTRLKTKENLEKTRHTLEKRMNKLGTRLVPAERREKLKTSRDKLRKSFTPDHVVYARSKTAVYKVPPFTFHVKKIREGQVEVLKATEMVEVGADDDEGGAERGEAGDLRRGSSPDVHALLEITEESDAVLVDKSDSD
Sequence of UniProt P23526 (P23526 whole entry, looked up): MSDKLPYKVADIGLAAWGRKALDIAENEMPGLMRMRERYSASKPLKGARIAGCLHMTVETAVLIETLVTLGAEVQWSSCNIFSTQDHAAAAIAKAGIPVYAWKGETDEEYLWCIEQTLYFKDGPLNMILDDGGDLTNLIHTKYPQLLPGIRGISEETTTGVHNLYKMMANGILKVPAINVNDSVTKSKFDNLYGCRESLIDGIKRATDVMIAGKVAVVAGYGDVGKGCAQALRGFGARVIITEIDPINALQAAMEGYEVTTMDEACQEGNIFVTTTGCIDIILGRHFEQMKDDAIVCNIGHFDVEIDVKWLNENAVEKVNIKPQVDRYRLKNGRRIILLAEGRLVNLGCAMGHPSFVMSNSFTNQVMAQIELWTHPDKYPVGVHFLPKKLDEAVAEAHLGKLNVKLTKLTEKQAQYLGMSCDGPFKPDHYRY
Sequence of UniProt P23528 (P23528 whole entry): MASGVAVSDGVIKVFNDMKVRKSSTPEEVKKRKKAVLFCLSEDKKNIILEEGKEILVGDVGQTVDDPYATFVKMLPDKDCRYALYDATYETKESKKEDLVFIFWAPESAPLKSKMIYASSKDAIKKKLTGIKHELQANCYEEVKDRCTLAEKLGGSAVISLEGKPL

Target	lysine labeling ratio R10:1
AHCY (lysine site: K204) (UniProt P23526)	1.25 (active)
XRCC6 (lysine site: K297) (UniProt P12956)	1.09 (active)
CCT6A (lysine site: K530) (UniProt P40227)	4.16
UniProt Q15149 (lysine site: K3027)	2.74
ATP1B1 (lysine site: K111) (UniProt P05026)	2.14
LTBR (lysine site: K48) (UniProt P36941)	4.97
UniProt P05787 (lysine site: K207)	3.47
EIF3I (lysine site: K2) (UniProt Q13347)	2.67
MSN (lysine site: K313) (UniProt P26038)	5.6
MARS (lysine site: K726) (UniProt P56192)	0.748 (active)
MYH9 (lysine site: K1669) (UniProt P35579)	5.57
UniProt P20591 (lysine site: K505)	2.52
ANXA1 (lysine site: K287) (UniProt P04083)	2.78
HNRNPU (lysine site: K614) (UniProt Q00839)	2.36
UniProt P16144 (lysine site: K388)	0.94 (active)
DDX5 (lysine site: K523) (UniProt P17844)	4.4
IL17RA (lysine site: K274) (UniProt Q96F46)	0.998 (active)
UniProt Q6NZI2 (lysine site: K258)	9.27
PPIA (lysine site: K31) (UniProt P62937)	3.16
PTGFRN (lysine site: K435) (UniProt Q9P2B2)	5.47

Target	lysine labeling ratio R10:1
HSP90B1 (lysine site: K630) (UniProt P14625)	2.66
HSPA8 (lysine site: K512) (UniProt P11142)	7.92
FSCN1 (lysine site: K43) (UniProt Q16658)	1.7 (active)
CTNNA1 (lysine site: K16) (UniProt P35221)	3.72
MYH9 (lysine site: K1024) (UniProt P35579)	1.84 (active)
CKAP4 (lysine site: K301) (UniProt Q07065)	2.85
CLTC (lysine site: K1264) (UniProt Q00610)	1.58 (active)
UniProt P14618 (lysine site: K247)	3
ASPH (lysine site: K552) (UniProt Q12797)	4.2
PRDX2 (lysine site: K196) (UniProt P32119)	2.99
CFL1 (lysine site: K78) (UniProt P23528)	1.61 (active)
ATP6V0D1 (lysine site: K288) (UniProt P61421)	1.76 (active)
ACSL3 (lysine site: K706) (UniProt O95573)	3.43
UniProt P62269 (lysine site: K137)	3.21
UniProt Q00341 (lysine site: K1066)	6.11
RPL3 (lysine site: K373) (UniProt P39023)	2.31
PSMD7 (lysine site: K180) (UniProt P51665)	2.86
CD109 (lysine site: K1291) (UniProt Q6YHK3)	2.41
UniProt P60842 (lysine site: K146)	3.63
ITGA6 (lysine site: K594) (UniProt P23229)	6.44
